PubChem BioAssay (NCI)
This is part of a sample that, as a whole, favours compounds with a hit. Of some 79,000 tested, about 15% had one in any assay. Rule as the data show it: active = growth inhibition above about 70%; inactive = the rest. Where a SMILES comes first, the peptide text is derived from it. [ ]: non-standard residue; d: D form. ξ: configuration not given here. ξPhe(4-N(CH2CH2Cl)2) = NC(Cc1ccc(N(CCCl)CCCl)cc1)C(=O)O; Aad = N[CH](CCCC(=O)O)C(=O)O

What was measured:
[1] = NCI Yeast Anticancer Drug Screen. Data for the rad50 strain (AID 155);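 also: 0% = growth of vehicle-only cultures of the same strain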; conditions: S. cerevisiae rad50 strain growth inhibition; at 50.0 µM; hits give high values
Procedure, shortened: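 Growth of the mutant yeast was measured after compound exposure and referenced to vehicle-treated cultures.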

[2] = NCI Yeast Anticancer Drug Screen. Data for the mec2-1 strain (AID 157); conditions: S. cerevisiae mec2-1 strain, at 50.0 µM, hits give high values
Procedure, shortened: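 Mutant yeast (mec2-1) grown with compound; growth inhibition relative to vehicle control reported.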

[3] = NCI Yeast Anticancer Drug Screen. Data for the sgs1 mgt1 strain (AID 161);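 also: 0% = growth of cultures given vehicle only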; conditions: S. cerevisiae sgs1 mgt1 strain, at 50.0 µM, hits give high values
Procedure, shortened: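 Growth of a repair-deficient yeast mutant was monitored after compound treatment and expressed as inhibition relative to vehicle-treated cultures.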

[4] = NCI Yeast Anticancer Drug Screen. Data for the cln2 rad14 strain (AID 165);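 also: 0% = growth equal to vehicle treated cultures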; conditions: S. cerevisiae cln2 rad14 strain, at 50.0 µM, hits give high values
Procedure, shortened: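 Readout is yeast growth inhibition versus vehicle-treated controls, using a strain with cln2 and rad14 alterations exposed to compound.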

[5] = NCI Yeast Anticancer Drug Screen. Data for the bub3 strain (AID 167); conditions: S. cerevisiae bub3 mutant strain, at 50.0 µM, hits give high values
Procedure, shortened: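 Whole-cell yeast assay. The mutant strain was incubated with compounds, and growth inhibition was determined by comparison with vehicle-treated cells.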

[6] = NCI Yeast Anticancer Drug Screen. Data for the mlh1 rad18 strain (AID 175); conditions: S. cerevisiae mlh1 rad18 strain growth inhibition; at 50.0 µM; hits give high values
Procedure, shortened: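 Genetically defined yeast (DNA repair-deficient) exposed to compounds; growth inhibition determined relative to vehicle.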

Measured: growth inhibition

CC(Br)CN(CC(C)Br)c1ccc(-c2ccccc2)cc1 (stereo unspecified)
inactive: [1] 38.5% | [2] 30% | [3] 12.6% | [4] 35.7% | [5] 15.6% | [6] 21.7%

Nc1nc(CC(N)C(=O)O)c[se]1 (stereo unspecified)
inactive: [1] 56.8% | [2] 28.4% | [3] 21.1% | [4] 5.35% | [5] 21.3% | [6] 11%

O=[N+]([O-])c1ccc2nc(-c3ccc(S(=O)(=O)F)cc3)cc(Cl)c2c1
inactive: [1] -19.1% | [2] 16.9% | [3] 4.45% | [4] -12.4% | [5] 13.3% | [6] -9.9%

Nc1cc(S(=O)(=O)F)cc(Cl)c1O
inactive: [1] 25.2% | [2] -3.55% | [3] 14.9% | [4] -61.2% | [5] 23.2% | [6] 24.6%

[C-]#[O+].[C-]#[O+].[C-]#[O+].[C-]#[O+].[C-]#[O+].[C-]#[O+].[Fe].[Fe].c1ccc([P-]c2ccccc2[P-]c2ccccc2)cc1 (stereo unspecified)
inactive: [1] 8.7% | [2] 26.9% | [3] -11.3% | [4] 26.9% | [5] 12.6% | [6] 18.7%

CC12CCC3C(CCC4=CC(O)CCC43C=O)C1(O)CCC2c1ccc(=O)oc1 (stereo unspecified)
inactive: [1] 7.15% | [2] -35% | [3] 18.1% | [4] 15.2% | [5] -11.2% | [6] 5.05%

COc1cc2c(cc1OC)C13CCN4C=C5CCOC6CC(=O)N2C1C6C5CC43 (stereo unspecified)
inactive: [1] -25.4% | [2] -8.7% | [3] -12.7% | [4] 1.75% | [5] -60% | [6] 16.8%

N#CS.[Co+3].[NH-]CC[NH-].[NH-]CC[NH-].[NH-]CC[SH2+]
inactive: [1] 12.2% | [2] 43% | [3] 13.2% | [4] 3.2% | [5] 35.6% | [6] 9.65%

CCCCN(CCCC)C(=O)C1C=C2c3cccc4[nH]cc(c34)CC2N(C)C1 (stereo unspecified)
inactive: [1] -0.85% | [2] -1.3% | [3] -11.2% | [4] -13.2% | [5] 6.65% | [6] 37.4%

O=C(NC(c1ccccc1)(c1ccccc1)c1ccccc1)N(CCCl)CCCl
inactive: [1] 5.95% | [2] 20.7% | [3] 12.9% | [4] 5.3% | [5] 39.5% | [6] -7.5%

CCC1C2Cc3ccc(O)cc3C1(CC)CCN2C (stereo unspecified)
inactive: [1] 10.6% | [2] -35.2% | [3] -42.5% | [4] -1.65% | [5] -77.2% | [6] -13.2%

ClCCCN1CCN(c2ccccc2Cl)CC1
inactive: [1] 9.35% | [2] -16.7% | [3] 7.45% | [4] 7.45% | [5] 1.15% | [6] -7.8%

C[n+]1ccc(/C=C\c2ccc(N(CCCl)CCCl)cc2)c2ccccc21
inactive: [1] 4.8% | [2] 15.9% | [3] 4% | [4] 24.1% | [5] 15.4% | [6] 18.6%

CC(=O)O[C@H]1CC[C@]2(C)C3=C([C@@H](OO)C[C@H]2C1(C)C)[C@]1(C)CC[C@H]([C@H](C)CCCC(C)C)[C@@]1(C)CC3
inactive: [1] 13.1% | [2] 4.4% | [3] 14.7% | [4] 20.9% | [5] 8.45% | [6] 25.3%

CC(C)CNC12CN3CN(CN(C3)C1)C2
inactive: [1] -9.25% | [2] -11.2% | [3] -6% | [4] -27.9% | [5] -4.85% | [6] -23.7%

CCCCC(CC)COP(=S)(S)OCC(CC)CCCC.[Sn] (stereo unspecified)
inactive: [1] -7.7% | [2] -10.4% | [3] -6.5% | [4] -46.9% | [5] 13.8% | [6] -7.7%

O=C(NCCO)c1cc([N+](=O)[O-])cc([N+](=O)[O-])c1
inactive: [1] -37.9% | [2] -4.25% | [3] -1.25% | [4] -25.9% | [5] -11.7% | [6] 3.4%

N=c1nc(N)n2c(N)nc(=N)n12
inactive: [1] 19.9% | [2] 12.7% | [3] -1.55% | [4] 4.05% | [5] -1.75% | [6] 2.45%

COc1ccc2c(c1O)C13C=C(OS(=O)(=O)c4ccc(C)cc4)C=CC1C(C2)N(C)CC3 (stereo unspecified)
inactive: [1] 40.3% | [2] -4.2% | [3] 34.9% | [4] 13.9% | [5] -1.85% | [6] 3.55%

CCOC(=O)C(Cc1ccc(N(CCCl)CCCl)cc1)NC(=O)C(CCC(=O)O)NC(=O)C(Cc1ccc(O)cc1)NC(=O)C(CCCC(=O)O)NC(=O)C(N)Cc1ccc(O)cc1 (stereo unspecified) (H-Y[Aad]YE[ξPhe(4-N(CH2CH2Cl)2)]-OEt; configuration not given here)
inactive: [1] 7.7% | [2] 13.9% | [3] -6.5% | [4] 14.8% | [5] 8.05% | [6] 30.3%

O=[N+]([O-])c1ccc(CI)cc1
inactive: [1] 5.65% | [2] 34.2% | [3] 36.6% | [4] -3.55% | [5] 13.4% | [6] 23.3%
